Data on 17 molecules can be found in PubChem BioAssay (NCI).

Compounds without any hit were thinned out: in the full panel of roughly 83,000, 20% have a hit.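 Each cell line was grown in a 96-well plate and treated with one concentration of compound for 48 hours. Values below 10 were considered active.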 A number with no mark means an inactive call. The source made the active and inactive calls.

Some test systems named below: T-47D breast; MDA-MB-435 melanoma; SW-620 colon; MCF7 breast; HCT-116 colon; HCC-2998 colon; KM12 colon.
Common to all, as to test: NCI-60 one-dose screen, 48 h (100 = growth as untreated, 0 = no growth, -100 = all killed)
Conditions in all cases: 10 µM unless noted

`COc1ccc(C=C2c3ccccc3-c3ccccc32)cc1`: the growth with T-47D breast is 46.6%; in the assay on MDA-MB-435 melanoma, -10.4% (active); with SW-620 colon, 19.4%; in the assay on MCF7 breast it was 13%; in the assay with HCT-116 colon, 16.9%; in the assay with HCC-2998 colon, 73.6%. Also, the growth in the assay with KM12 colon was 24.8%.

Take `CCNc1cc2c(cc1Br)-c1ccccc1C2=O`: the growth was 34.4% with T-47D breast; 114% in the assay on MDA-MB-435 melanoma; 98.9% with SW-620 colon; 26.8% in the assay with MCF7 breast; 97.8% with HCT-116 colon; 102% in the assay with HCC-2998 colon. For the same molecule, the growth in the assay with KM12 colon is 83.4%.

`O=C(NCCCCCCCNC(=O)OCc1ccc2c(Cl)cc(Cl)c(O)c2n1)OCc1ccc2c(Cl)cc(Cl)c(O)c2n1`: the growth is -62.5% (active) in the assay on T-47D breast; -86.4% (active) in the assay with MDA-MB-435 melanoma; -67.3% (active) with SW-620 colon; -30.2% (active) with MCF7 breast; -70% (active) in the assay on HCT-116 colon; -75.8% (active) with HCC-2998 colon. For the same molecule, the growth with KM12 colon was -82.4% (active).

As to `COCCCNc1nc(NC(=O)c2cc(Br)cc(C(F)(F)F)c2)cc(-c2cccnc2)n1`, the growth in the assay with T-47D breast was 65%; in the assay on MDA-MB-435 melanoma, 88.4%; in the assay on SW-620 colon, 86.9%; in the assay with MCF7 breast it was 83.8%; in the assay with HCT-116 colon it was 85.6%; with HCC-2998 colon it was 114%. Besides, the growth in the assay on KM12 colon is 105%.

Consider `Cn1cc(-c2noc(-c3cn(C)c4ncc(F)cc34)n2)c2cc(Cl)ccc21`, for which the growth with T-47D breast is 14%; in the assay on MDA-MB-435 melanoma, 68.5%; in the assay on SW-620 colon, 47.4%; in the assay on MCF7 breast, 38.5%; in the assay on HCT-116 colon it was 44.5%; in the assay on HCC-2998 colon it was 97%. In the assay on KM12 colon, the growth was 61.1%.

As for `COc1ccc2c(c1)c(-c1noc(-c3cn(C)c4ncc(F)cc34)n1)cn2C`, the growth with T-47D breast was 76.8%; in the assay with MDA-MB-435 melanoma, 77.1%; in the assay with SW-620 colon it was 82%; in the assay on MCF7 breast, 54.6%; in the assay with HCT-116 colon it was 80.7%; with HCC-2998 colon, 90%. The growth with KM12 colon was 87.8%.

For the molecule `N#Cc1ccc(-c2ccc(COc3ccc(CC4SC(=O)NC4=O)cc3)cc2)cc1` (centres undefined), the growth was 35.8% in the assay on T-47D breast; 45.4% in the assay with MDA-MB-435 melanoma; 80.1% in the assay on SW-620 colon; 38.1% in the assay with MCF7 breast; 42.5% in the assay on HCT-116 colon; 83.2% in the assay with HCC-2998 colon. For the same molecule, in the assay on KM12 colon, the growth was 61.9%.

In the case of `CC(=O)O.CC(=O)O.O.[Fe]`, the growth was 97.7% in the assay with T-47D breast; 128% with MDA-MB-435 melanoma; 98.3% with SW-620 colon; 111% in the assay on MCF7 breast; 108% in the assay on HCT-116 colon; 115% in the assay with HCC-2998 colon. Also, in the assay with KM12 colon, the growth was 104%.

As to `COC(=O)[C@@H](NC(=O)NC(=O)NC(=O)CI)C(C)C`, the growth is 44.8% in the assay on T-47D breast; 90.5% in the assay on MDA-MB-435 melanoma; 9.83% (active) in the assay on SW-620 colon; 59.9% with MCF7 breast; 75% in the assay on HCT-116 colon; 113% in the assay on HCC-2998 colon. Besides, the growth in the assay with KM12 colon is 100%.

For the molecule `O=[N+]([O-])c1cc(CCl)ccc1OCCBr`, the growth is 88.3% in the assay on T-47D breast; 104% with MDA-MB-435 melanoma; 106% with SW-620 colon; 89.7% in the assay with MCF7 breast; 93.9% in the assay on HCT-116 colon; 104% in the assay with HCC-2998 colon. The growth in the assay on KM12 colon was 113%.

For `CCOc1ccc2sc(NS(=O)(=O)c3ccc(N)cc3)nc2c1`, the growth with T-47D breast is 122%; in the assay with MDA-MB-435 melanoma it was 107%; in the assay with SW-620 colon it was 115%; in the assay with MCF7 breast, 97.4%; in the assay with HCT-116 colon, 110%; with HCC-2998 colon it was 107%. Besides, the growth with KM12 colon was 105%.

As for `CCOC(=O)COc1c(C)cc(SSc2cc(C)c(OCC(=O)OCC)c(C)c2)cc1C`, the growth in the assay with T-47D breast is 91.3%; in the assay on MDA-MB-435 melanoma, 114%; with SW-620 colon, 99.5%; with MCF7 breast it was 92.6%; with HCT-116 colon it was 104%; with HCC-2998 colon it was 112%. In the assay on KM12 colon, the growth was 72.4%.

Turning to `O=C1COCCN1c1ccc(NCc2cn(Cc3ccc(F)cc3)c3ccccc23)cc1`, the growth was -19.8% (active) in the assay with T-47D breast; 99.1% in the assay with MDA-MB-435 melanoma; 28.1% with SW-620 colon; 4.76% (active) in the assay on MCF7 breast; 6.21% (active) in the assay on HCT-116 colon; 81.9% in the assay on HCC-2998 colon. For the same molecule, the growth with KM12 colon is 98.6%.

As to `Cc1ccc(-c2cc(O)c(-c3ccc(C)cc3C)cc2O)c(C)c1`, the growth with T-47D breast was 67.1%; with MDA-MB-435 melanoma, 66.5%; with SW-620 colon it was 56.5%; with MCF7 breast, 49.2%; in the assay with HCT-116 colon, 23.9%; with HCC-2998 colon it was 77.7%. For the same molecule, in the assay with KM12 colon, the growth is 55.3%.

As to `COc1ccc(NC(=O)Nc2ccc(-c3cccnc3)cc2N2CCC(CO)CC2)cc1`, the growth was 68.8% in the assay on T-47D breast; 26% in the assay with MDA-MB-435 melanoma; 65.2% in the assay with SW-620 colon; 31.8% in the assay with MCF7 breast; 12.5% in the assay with HCT-116 colon; 42% in the assay with HCC-2998 colon. The growth with KM12 colon is 38.8%.

For the molecule `CN(C)C(=S)Sc1ccc([N+](=O)[O-])cc1[N+](=O)[O-]`, the growth in the assay with T-47D breast is -34.7% (active); with MDA-MB-435 melanoma, 44.4%; in the assay on SW-620 colon it was -63.1% (active); in the assay with MCF7 breast, 0.536% (active); with HCT-116 colon, -54.4% (active); in the assay with HCC-2998 colon, 88.9%. For the same molecule, in the assay with KM12 colon, the growth is 49.1%.

Regarding `Cc1ccc2c(n1)C(=O)C(Cl)=C(Nc1ccc(N3CCN(C)CC3)cc1)C2=O`, the growth in the assay on T-47D breast is -61.1% (active); in the assay on MDA-MB-435 melanoma, -99.1% (active); in the assay on SW-620 colon, -69.8% (active); in the assay with MCF7 breast, -61.9% (active); in the assay with HCT-116 colon, -64.9% (active); in the assay on HCC-2998 colon, 95.3%. Further, the growth with KM12 colon was 92.1%.
